# Data taken from PubChem BioAssay (NCI).
# Compounds without any hit were thinned out: in the full panel of roughly 83,000, 20% have a hit.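 In brief: 96-well plates, 48 h treatment, single concentration, percent growth endpoint.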 Values without a mark were called inactive. Activity calls are given as the source filed them. How the source made its calls: active means growth percent below 10; inactive means the rest.
# Key:
# Assay in all cases: NCI-60 one-dose screen, 48 h (100 = growth as untreated, 0 = no growth, -100 = all killed)
# Conditions in all cases: 10 µM unless noted
# RPMI-8226 leukemia = test system: RPMI-8226 leukemia
# OVCAR-8 ovarian = test system: OVCAR-8 ovarian
# OVCAR-5 ovarian = test system: OVCAR-5 ovarian
# OVCAR-4 ovarian = test system: OVCAR-4 ovarian
# SK-OV-3 ovarian = test system: SK-OV-3 ovarian
# HS 578T breast = test system: HS 578T breast
# NCI/ADR-RES ovarian = test system: NCI/ADR-RES ovarian
# T-47D breast = test system: T-47D breast
# MDA-MB-435 melanoma = test system: MDA-MB-435 melanoma
# SW-620 colon = test system: SW-620 colon
# MCF7 breast = test system: MCF7 breast
# HCT-116 colon = test system: HCT-116 colon
# HCC-2998 colon = test system: HCC-2998 colon
# KM12 colon = test system: KM12 colon
# IGROV1 ovarian = test system: IGROV1 ovarian
# BT-549 breast = test system: BT-549 breast
# OVCAR-3 ovarian = test system: OVCAR-3 ovarian
SMILES,growth (RPMI-8226 leukemia),growth (OVCAR-8 ovarian),growth (OVCAR-5 ovarian),growth (OVCAR-4 ovarian),growth (SK-OV-3 ovarian),growth (HS 578T breast),growth (NCI/ADR-RES ovarian),growth (T-47D breast),growth (MDA-MB-435 melanoma),growth (SW-620 colon),growth (MCF7 breast),growth (HCT-116 colon),growth (HCC-2998 colon),growth (KM12 colon),growth (IGROV1 ovarian),growth (BT-549 breast),growth (OVCAR-3 ovarian)
COc1ccc([C@H]2C(=O)N(c3cc(OC)c(OC)c(OC)c3)[C@@H]2c2ccc(OC)c(O)c2)cc1,22.2%,5.81% (active),34.6%,63.5%,27.5%,2.75% (active),10.4%,90.5%,-6.94% (active),23.3%,14%,6.05% (active),13.3%,12.4%,,,
C#CCOc1ccc(/C=N/Nc2nc(-c3ccc(OC)cc3)cs2)cc1,53.3%,84.9%,104%,53.1%,99.6%,94%,89.6%,68.7%,79.3%,93.3%,69.8%,71.4%,103%,78.8%,96.6%,89.1%,
CN1CCN(c2ccc(Nc3nc(NCCCNS(=O)(=O)c4cccc5ccccc45)c4sccc4n3)cc2)CC1,-2.5% (active),5.7% (active),10.8%,-35.6% (active),-18% (active),-25% (active),13.5%,-2.47% (active),-73% (active),-0.438% (active),-20.9% (active),-73% (active),-51.4% (active),4.02% (active),6.32% (active),-87.3% (active),-62.7% (active)
CCOC(=O)C(=O)Nc1ccc2c(ccn2C(=O)c2cccc(F)c2)c1,101%,93.1%,92.4%,101%,103%,94.4%,,99.1%,100%,98.7%,89.6%,102%,103%,98.2%,103%,88.8%,
Brc1ccc2[nH]cc(-c3nn4cc(-c5nccs5)nc4s3)c2c1,4.55% (active),10.5%,67.5%,-4% (active),61.5%,-0.729% (active),15.8%,29.7%,12.9%,25.2%,33.9%,-81.7% (active),36.7%,21%,32%,62.6%,
O=C1C(N2CCN(c3ccccc3)CC2)=C(Cl)C(=O)c2ncccc21,35.5%,73.5%,107%,66%,91.5%,79.8%,77%,-54.2% (active),-67% (active),-35% (active),-44.7% (active),-56.1% (active),97.8%,92.3%,70%,97.3%,
O=C1/C(=C/c2cc(F)cc(F)c2)Cc2cc3c(cc21)OCO3,52.3%,42.5%,65.3%,61.9%,35.6%,46.9%,19.4%,47.6%,-44.3% (active),28.1%,29%,26.8%,65%,34.6%,36.9%,,
COc1cc(-c2nc(-c3ccccc3)[nH]c2-c2ccnc(NCCCNS(=O)(=O)c3cccc(F)c3)n2)ccc1F,62.4%,86%,118%,104%,136%,103%,92.1%,66.5%,82%,106%,83.1%,75.1%,142%,85.8%,-69.7% (active),128%,109%
CCS(=O)(=O)Nc1ccc(C(=O)CC2(O)C(=O)Nc3ccccc32)cc1 (stereo unspecified),101%,101%,102%,108%,105%,104%,96.7%,89.1%,108%,103%,,104%,100%,101%,90%,116%,
